According to PubChem BioAssay (NCI):
About 83,000 compounds went through this panel and 20% of them were active in at least one assay; those are over-represented in the sample as a whole.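 How to read the values: 0–100, growth inhibition (40 = 60% inhibited); 0, no net growth; -100 to 0, cell death (-40 = 40% of starting cells died; -100 = all dead).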 Activity calls are given as the source filed them. The calls were made as follows: active = growth percent below 10; inactive = the rest.

tested on: MDA-MB-468 breast; assay: NCI-60 one-dose screen, 48 h (100 = growth as untreated, 0 = no growth, -100 = all killed); settings: 10 µM unless noted

Structure (SMILES) | growth
NC1(C(=O)N[C@@H](CCO)c2ccc(Cl)cc2)CCN(c2ncnc3[nH]ccc23)CC1 | 4.8% (active)
O=c1oc2cc(OS(=O)(=O)c3ccccc3)ccc2c2c1CCCCC2 | 44.3% (inactive)
CC(=O)Oc1c(Cl)c(Cl)c(Cl)c(Cl)c1Cl | 113% (inactive)
O=C(NCCc1ccccc1)Nc1ccc2cc3ccc(NC(=O)NCCc4ccccc4)cc3nc2c1 | -5.36% (active)
O=C1C=CC(=O)N1c1ccc2c(c1)Cc1cc(F)ccc1-2 | 92.6% (inactive)
C/C(=C(\c1ccc(OCCCN(C)C)cc1)c1ccc(OC(=O)Cc2ccccc2)cc1)c1ccc(Cl)cc1 | 84.1% (inactive)
O=C(CS(=O)c1oc(-c2cccs2)nc1S(=O)(=O)c1ccc(Br)cc1)c1ccccc1 (stereo not given) | 101% (inactive)
c1ccc(CO[C@H]2CO[C@H]3[C@@H]2OC[C@H]3OCc2ccccc2)cc1 | 112% (inactive)
CCOC(=O)c1nnn(-c2no[n+]([O-])c2-c2ccc(OC)cc2)c1COc1cccc2cccnc12 | 33.6% (inactive)
CCOC(=O)c1n[nH]n2c1nc(=O)c1cnn(C)c12 | 113% (inactive)
Cc1cccc[n+]1C1c2ccccc2-c2ccccc21 | 68.5% (inactive)
NC(N)=NC(N)=Nc1ccccc1-c1ccccc1 | 109% (inactive)
CC(C)(C)c1cc(C(=O)Nc2cc3ccccc3cc2C(=O)NCCN)cc(C(C)(C)C)c1 | -87.6% (active)
COc1ccc2c(c1)CCCN2c1c2ccccc2nc2ccccc12 | -3.81% (active)
COc1cc(CNC(=O)c2ccsc2Nc2ccnc(C(F)(F)F)c2)ccc1O | 95.6% (inactive)
